Test results published in PubChem BioAssay (Tox21).
Values without a mark were called inactive. Results filed as inconclusive are left out. Entries that show only a call come without a potency. Activity calls are given as the source filed them. Unless noted, calls follow the shape of the full dose curve.

What was measured:
[1] = Nuclear factor erythroid 2-related factor 2/antioxidant responsive element (Nrf2/ARE) small molecule agonists: qHTS cell viability counter screen in human keratinocytes (AID 1919968; active = well fitted curve in the direction sought with a large enough effect in the repeat runs; an effect the other way counts as inactive or inconclusive; also: nearly all actives have a fitted effect of over 55% in size; also: potency is read from the fitted curve at half-maximal effect)
Procedure, shortened: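 Cells of the KeratinoSens line were plated at 1,500 per well and left for 5 h before compound transfer from DMSO stocks. After a 23 h incubation (37 C, 5% CO2), CellTiter-Fluor was added. Signal was taken as fluorescence intensity 1 h later.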

[2] = molecular target: Gonadotropin-releasing hormone receptor (Homo sapiens) (UniProt P30968); assay: Human gonadotropin-releasing hormone receptor (GnRHR) small molecule agonists, calcium flux assay in GnRHR-HEK293 cells (AID 1920063); also: nearly all actives have a fitted effect of over 35% in size
Chain of Gonadotropin-releasing hormone receptor (Homo sapiens) (P30968 whole entry, looked up): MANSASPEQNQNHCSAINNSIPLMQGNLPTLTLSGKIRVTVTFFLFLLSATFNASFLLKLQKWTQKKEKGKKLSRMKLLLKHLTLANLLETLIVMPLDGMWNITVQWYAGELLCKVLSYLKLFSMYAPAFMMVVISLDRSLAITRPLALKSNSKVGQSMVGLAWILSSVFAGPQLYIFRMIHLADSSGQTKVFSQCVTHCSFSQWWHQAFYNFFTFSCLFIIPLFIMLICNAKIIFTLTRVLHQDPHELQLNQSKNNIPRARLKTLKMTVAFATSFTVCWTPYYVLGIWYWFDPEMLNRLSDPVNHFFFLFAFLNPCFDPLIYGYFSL
Procedure, shortened: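 Compounds dissolved in DMSO are pin-transferred onto dye-loaded GnRHR-HEK293 cells, which were seeded 18 h before at 37 C/5% CO2. Calcium signal is read as fluorescence intensity at 1 s intervals for 3 min.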

[3] = molecular target: KiSS-1 receptor (Homo sapiens) (UniProt Q969F8); assay: Human kisspeptin (KISS1R) small molecule agonists, calcium flux assay in KISS1R-HEK293 cells (AID 1920064; active = well fitted curve in the direction sought with a large enough effect in the repeat runs; an effect the other way counts as inactive or inconclusive)
Chain of KiSS-1 receptor (Homo sapiens) (Q969F8 whole entry, looked up): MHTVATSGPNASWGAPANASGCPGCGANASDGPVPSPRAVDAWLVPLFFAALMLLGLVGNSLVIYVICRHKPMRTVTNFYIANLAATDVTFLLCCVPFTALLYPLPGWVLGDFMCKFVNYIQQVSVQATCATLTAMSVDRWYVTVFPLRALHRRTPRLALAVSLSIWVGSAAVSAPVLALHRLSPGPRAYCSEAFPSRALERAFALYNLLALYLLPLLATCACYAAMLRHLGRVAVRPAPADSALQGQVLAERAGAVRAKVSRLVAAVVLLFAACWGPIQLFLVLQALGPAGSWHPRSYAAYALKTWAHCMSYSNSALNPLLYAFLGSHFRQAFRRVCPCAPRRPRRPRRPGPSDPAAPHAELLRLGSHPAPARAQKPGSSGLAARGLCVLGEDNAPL
Procedure, shortened: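 Cell line: HEK293, stable human KISS1R. Dye loading 1 h at 37 C after 18 h culture. Read: kinetic fluorescence, 480/540 nm, 3 min at 1 s intervals.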

[4] = G protein-coupled receptor (GPCR) small molecule agonists, calcium flux assay: HEK293 wild type cell line counter screen (AID 1920065)
Procedure, shortened: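 Tox21 10K compounds, 15 concentrations each in triplicate, pin-transferred in DMSO onto dye-loaded cells; kinetic read at 480/540 nm for 3 min, 1 s intervals.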

[5] = p53 small molecule agonists, cell-based qHTS assay with human liver microsomes (AID 1963577);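 also: p53 response element beta-lactamase reporter cells with liver microsomes plus NADPH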
Procedure, shortened: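 16 h, 37 C exposure of p53RE-bla cells to compounds with human liver microsomes and NADPH (0.5 mg/mL final each); detection via LiveBLAzer mixture, 2 h dark at room temperature.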

[6] = p53 small molecule agonists, cell-based qHTS assay with rat liver microsomes (AID 1963578)
Procedure, shortened: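 With rat liver microsomes and NADPH present (0.5 mg/mL final each), p53RE-bla cells are treated with compound for 16 h at 37 C. LiveBLAzer detection mixture is then applied for 2 h at room temperature in the dark.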

[7] = p53 small molecule agonists, cell-based qHTS assay with rat liver microsomes: qHTS cell viability counter screen (AID 1963580); also: nearly all actives have a fitted effect of over 45% in size
Procedure, shortened: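 Cytotoxicity counter screen: intracellular ATP read by CellTiter-Glo luminescence in the p53 reporter wells. HCT-116 p53RE-bla cells were treated for 16 h at 37 C alongside rat liver microsomes and NADPH, each 0.5 mg/mL final.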

[8] = p53 small molecule agonists, cell-based qHTS assay: qHTS cell viability counter screen (AID 1963581); also: nearly all actives have a fitted effect of over 45% in size; also: potency is read from the fitted curve at half-maximal effect
Procedure, shortened: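 ATP content measured by luminescence in HCT-116 p53RE-bla cells treated 16 h at 37 C, same wells as the reporter screen.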

[9] = molecular target: Beta-2 adrenergic receptor (Homo sapiens) (UniProt P07550); assay: Adrenergic beta2 receptor (ADRB2) small molecule antagonists, cell-based qHTS assay (AID 1963592); also: series mostly up to about 92 µM; nearly all actives have a fitted effect of over 50% in size
Chain of Beta-2 adrenergic receptor (Homo sapiens) (P07550 whole entry, looked up): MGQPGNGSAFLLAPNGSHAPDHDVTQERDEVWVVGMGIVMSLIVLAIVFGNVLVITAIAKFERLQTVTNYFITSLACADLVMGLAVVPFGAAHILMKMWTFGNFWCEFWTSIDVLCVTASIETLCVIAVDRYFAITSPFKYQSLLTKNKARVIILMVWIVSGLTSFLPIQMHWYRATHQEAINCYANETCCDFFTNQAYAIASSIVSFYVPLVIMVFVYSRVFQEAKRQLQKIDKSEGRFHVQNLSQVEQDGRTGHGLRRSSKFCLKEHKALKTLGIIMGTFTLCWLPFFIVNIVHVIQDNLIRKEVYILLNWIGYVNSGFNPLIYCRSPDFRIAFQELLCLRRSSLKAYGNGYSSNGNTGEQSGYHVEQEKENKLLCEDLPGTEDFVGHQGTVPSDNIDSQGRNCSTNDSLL
Procedure, shortened: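 Assay format: CHO-ADRB2 cells, 18-20hr seeding at 37C/5% CO2, then compound plus 1nM isoproterenol agonist mix for 0.5hr RT. Homogeneous time-resolved fluorescence cAMP detection after 1hr, expressed as 665/615 nm ratio.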

[10] = molecular target: D(2) dopamine receptor (Homo sapiens) (UniProt P14416); assay: Dopamine D2 receptor (DRD2) small molecule antagonists, cell-based qHTS assay (AID 1963595; active = well fitted inhibition curve with a large enough effect in the signal ratio in the repeat runs, with a control signal flat; the % refers to the signal ratio)
Chain of D(2) dopamine receptor (Homo sapiens) (P14416 whole entry, looked up): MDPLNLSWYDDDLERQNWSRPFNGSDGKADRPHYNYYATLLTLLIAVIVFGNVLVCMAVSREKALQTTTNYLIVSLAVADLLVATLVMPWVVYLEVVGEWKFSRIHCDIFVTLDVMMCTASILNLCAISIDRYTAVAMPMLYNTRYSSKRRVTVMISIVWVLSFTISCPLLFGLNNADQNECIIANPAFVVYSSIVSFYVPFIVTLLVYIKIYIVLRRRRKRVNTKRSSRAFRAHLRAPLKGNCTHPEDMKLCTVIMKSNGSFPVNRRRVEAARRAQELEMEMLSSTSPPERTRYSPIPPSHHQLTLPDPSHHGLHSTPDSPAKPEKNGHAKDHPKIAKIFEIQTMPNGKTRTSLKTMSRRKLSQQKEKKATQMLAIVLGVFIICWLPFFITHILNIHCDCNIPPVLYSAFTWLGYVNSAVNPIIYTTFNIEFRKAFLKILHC
Procedure, shortened: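 HEK293 cells stably expressing DRD2 were preincubated with 0.1 mM Ro20-1724, then with compound for 10 min at room temperature. Cells were stimulated with 200 nM NKH477 plus 12 nM quinpirole for 30 min, and cAMP was read by HTRF.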

[11] = p53 small molecule agonists, cell-based qHTS assay (AID 1963582; active = well fitted activation curve with a large enough effect in the signal ratio in the repeat runs, not every such curve was filed as active; the % refers to the signal ratio)
Procedure, shortened: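 16 h compound exposure (37 C) of p53 response element–bla cells, preceded by 5 h recovery at 37 C/5% CO2; read-out via LiveBLAzer B/G FRET substrate, 2 h RT, fluorescence intensity.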

[12] = molecular target: 5-hydroxytryptamine receptor 2A (Homo sapiens) (UniProt P28223); assay: 5-hydroxytryptamine receptor 2A (HTR2A) small molecule antagonists, cell-based qHTS assay (AID 1963586); also: nearly all actives have a fitted effect of over 45% in size
Chain of 5-hydroxytryptamine receptor 2A (Homo sapiens) (P28223 whole entry, looked up): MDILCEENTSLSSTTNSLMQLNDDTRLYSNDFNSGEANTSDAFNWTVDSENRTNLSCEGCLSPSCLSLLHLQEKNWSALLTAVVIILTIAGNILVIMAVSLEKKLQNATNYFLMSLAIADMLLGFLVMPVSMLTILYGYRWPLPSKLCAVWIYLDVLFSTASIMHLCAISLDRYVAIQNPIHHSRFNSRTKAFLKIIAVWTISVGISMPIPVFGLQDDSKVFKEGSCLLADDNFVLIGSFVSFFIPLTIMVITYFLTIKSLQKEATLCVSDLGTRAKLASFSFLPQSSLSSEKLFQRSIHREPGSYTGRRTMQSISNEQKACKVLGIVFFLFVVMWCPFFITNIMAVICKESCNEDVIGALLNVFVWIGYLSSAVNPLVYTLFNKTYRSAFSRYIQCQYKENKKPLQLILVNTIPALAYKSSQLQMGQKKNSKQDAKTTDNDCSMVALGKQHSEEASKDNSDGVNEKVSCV
Procedure, shortened: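 CHO cells stably expressing human HTR2A were plated for 18 h at 37 C, then loaded with calcium dye for 1 h. Compounds were preincubated 5 min at room temperature before DOI (4 nM solution) was added. Kinetic fluorescence was read for 3 min.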

[13] = molecular target: 5-hydroxytryptamine receptor 2A (Homo sapiens) (UniProt P28223); assay: 5-hydroxytryptamine receptor 2A (HTR2A) small molecule agonists, cell-based qHTS assay (AID 1963587); also: nearly all actives have a fitted effect of over 30% in size
Procedure, shortened: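 Kinetic calcium-flux fluorescence (2 min, 1 sec intervals) after compound addition in agonist mode. HTR2A-CHO cells were cultured 18 h, then dye-loaded 1 h at 37 C.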

[14] = molecular target: Muscarinic acetylcholine receptor M1 (Homo sapiens) (UniProt P11229); assay: Cholinergic receptor muscarinic 1 (CHRM1) small molecule antagonists, cell-based qHTS assay (AID 1963588); also: nearly all actives have a fitted effect of over 40% in size
Chain of Muscarinic acetylcholine receptor M1 (Homo sapiens) (P11229 whole entry, looked up): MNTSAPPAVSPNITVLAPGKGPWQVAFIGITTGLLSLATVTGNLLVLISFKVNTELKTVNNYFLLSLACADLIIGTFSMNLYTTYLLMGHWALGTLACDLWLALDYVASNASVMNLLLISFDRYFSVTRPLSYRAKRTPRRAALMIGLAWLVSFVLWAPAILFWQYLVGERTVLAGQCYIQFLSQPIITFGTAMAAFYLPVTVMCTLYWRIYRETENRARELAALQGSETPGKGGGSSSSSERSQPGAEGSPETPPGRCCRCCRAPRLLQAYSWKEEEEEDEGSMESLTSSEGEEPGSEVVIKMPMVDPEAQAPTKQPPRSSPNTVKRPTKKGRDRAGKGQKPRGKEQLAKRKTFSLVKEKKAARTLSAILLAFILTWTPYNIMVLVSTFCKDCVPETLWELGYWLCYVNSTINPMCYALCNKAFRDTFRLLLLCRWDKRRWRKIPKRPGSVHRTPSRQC
Procedure, shortened: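 Compounds were tested at 15 concentrations in three independent runs. Dye-loaded CHRM1-CHO cells were exposed 5 min at room temperature before stimulation by acetylcholine added at 50nM. Intracellular calcium was read kinetically on FDSS for 3 min.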

[15] = molecular target: Muscarinic acetylcholine receptor M1 (Homo sapiens) (UniProt P11229); assay: Cholinergic receptor muscarinic 1 (CHRM1) small molecule agonists, cell-based qHTS assay (AID 1963589); also: nearly all actives have a fitted effect of over 35% in size
Procedure, shortened: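 Homogeneous fluorescence calcium flux, agonist mode. Human M1-expressing CHO cells; compound dosed at 15 concentrations, three independent runs; signal sampled every 1 sec.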

[16] = cAMP Responsive Elements (CRE) small molecule agonists, cell-based qHTS assay (AID 1963590)
Procedure, shortened: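 HEK 293T cells stably bearing CRE-bla were plated at 2,000 cells per well and rested 18 h. Compounds, positive controls or DMSO were added for 3 h at 37 C. LiveBLAzer B/G substrate was then loaded for 2 h at room temperature.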

[17] = cAMP Responsive Elements (CRE) small molecule antagonists, cell-based qHTS assay (AID 1963591; active = well fitted inhibition curve with a large enough effect in the signal ratio in the repeat runs, not every such curve was filed as active; the % refers to the signal ratio)
Procedure, shortened: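 First, CRE-bla HEK293T cells settled 18 h at 37 C. Next, compound and 0.25 uM final NKH477 were applied for 3 h. Last, LiveBLAzer B/G substrate was loaded for 2 h at room temperature.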

[18] = molecular target: Beta-2 adrenergic receptor (Homo sapiens) (UniProt P07550); assay: Adrenergic beta2 receptor (ADRB2) small molecule agonists, cell-based qHTS assay (AID 1963593);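 also: CHO cells stably overexpressing human ADRB2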
Procedure, shortened: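 CHO cells stably over-expressing ADRB2 were plated overnight at 37C, then dosed with compounds plus a stimulation mix containing 100uM IBMX and 25uM Ro-20-1724 for 0.5hr at room temperature. cAMP was measured by HTRF competition, 1hr.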

[19] = molecular target: D(2) dopamine receptor (Homo sapiens) (UniProt P14416); assay: Dopamine D2 receptor (DRD2) small molecule agonists, cell-based qHTS assay (AID 1963594); also: nearly all actives have a fitted effect of over 35% in size
Procedure, shortened: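 cAMP accumulation in DRD2-HEK293 cells measured by HTRF after 1 h detection; compounds added 10 min before NKH477 (200nM […]) forskolin-analogue stimulation, 30 min at room temperature, with Ro20-1724 present at 0.1 mM final.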

[20] = p53 small molecule agonists, cell-based qHTS assay with human liver microsomes: qHTS cell viability counter screen (AID 1963579); also: nearly all actives have a fitted effect of over 45% in size
Procedure, shortened: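 In this multiplexed counter screen, the reporter plates were subsequently treated with CellTiter-Glo so that cell viability, reflected by luminescence, could be recorded for p53RE-bla cells dosed 16 h with compounds under microsomal activation (HLM and NADPH).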

Structure (SMILES) | Potency [1] | Potency [2] | Potency [3] | Potency [4] | Potency [5] | Potency [6] | Potency [7] | Potency [8] | Potency [9] | Potency [10] | Potency [11] | Potency [12] | Potency [13] | Potency [14] | Potency [15] | Potency [16] | Potency [17] | Potency [18] | Potency [19] | Potency [20]
CC(C)(C)c1ccc(C(=O)CCCN2CCC(OC(c3ccccc3)c3ccccc3)CC2)cc1 | 6.68 µM (active) | inactive | inactive | inactive | inactive | inactive | inactive | 11.2 µM (active) | inactive | inactive |  |  |  |  |  |  |  |  |  | 
CC(CC=O)c1ccccc1 (centres undefined) | inactive | inactive | inactive | inactive | inactive | inactive | inactive | inactive | inactive | inactive | inactive | inactive | inactive | inactive | inactive | inactive | inactive | inactive | inactive | 
O=C1CCc2ccc(OCCCCN3CCN(c4cccc(Cl)c4Cl)CC3)cc2N1 | 21.1 µM (active) | inactive | inactive | inactive | inactive | inactive |  |  |  |  |  |  |  |  | inactive |  | inactive |  |  | inactive
C[C@H](CS)C(=O)N1CCC[C@H]1C(=O)O | inactive | inactive | inactive | inactive | inactive | inactive |  | inactive | inactive | inactive | inactive |  |  |  |  |  | inactive | inactive | inactive | inactive
O=C(O)Cc1ccc(Cl)cc1Cl | inactive | inactive | inactive | inactive | inactive | inactive |  | inactive | inactive | inactive | inactive | inactive | inactive | inactive | inactive | inactive | inactive | inactive | inactive | 
CCN(Cc1ccncc1)C(=O)C(CO)c1ccccc1 (centres undefined) | inactive | inactive | inactive | inactive | inactive | inactive | inactive | inactive | inactive |  | inactive |  |  |  |  | inactive |  | inactive | inactive | 
CC(=O)[C@H]1[C@H](C#N)C[C@H]2[C@@H]3CC=C4C[C@@H](O)CC[C@]4(C)[C@H]3CC[C@@]21C | inactive | inactive | inactive | inactive | inactive | inactive | inactive | inactive | inactive | inactive | inactive |  |  |  |  | inactive |  |  | inactive | 
CCCCCCCC/C=C/CCCOC(C)=O | inactive | inactive | inactive | inactive | inactive | inactive | inactive | inactive | inactive | inactive | inactive | inactive | inactive | inactive | inactive | inactive | inactive |  | inactive | 
